The list is not random: actives were taken first. Their share in the collection is about 18%.
TDP1 cell CPT: DT40-hTDP1 cell growth loss with CPT; chicken DT40 Tdp1-/-;hTDP1 cells + 20 nM CPT, ATP luminescence, 48 h; Potency, µM (highest dose often 46.2 µM), for the others: top-dose activity change, negative = growth inhibition, hits mostly inhibitors; 12% of 420,000 active; AID 686979; note: potency is the fitted concentration of half-maximal effect; % is set by controls: 0 for no effect and ±100 for the full control effect; nearly all actives have a fitted effect of over 55% in size
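Chicken DT40 Tdp1-/- cells stably complemented with human TDP1 were seeded at 400 cells/well in medium containing 20 nM camptothecin, exposed to pin-transferred compounds, and grown at 37 °C for at least 48 hr. Viability was read as ATP luminescence.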
HepG2 viability: HepG2 cytotoxicity, counter-screen for TGF-b inhibitors; HepG2 CAGA-GFP viability, ATP luminescence, 18 h; Potency, µM (doses to about 46.1 µM), inactives show at the highest dose activity change, negative = cytotoxicity, actives largely listed as cytotoxic; 0.76% of 410,000 active; AID 588856; note: potency is the fitted concentration of half-maximal effect
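HepG2 CAGA-GFP cells (1000/well, DMEM with 1% FBS) received compound, then TGF-beta at 500 pg/mL final, and were incubated 18 hours at 37 degrees C. Viability was read by CellTiter-Glo luminescence. Media-only wells were set as complete cell-killing and DMSO as no toxicity.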
IL1B secr inh: blocks inflammasome-driven IL-1 beta release; THP-1 LPS/ATP IL-1B secretion, AlphaLISA, 16 h; stronger effect = lower value; activity change, % at 57.5 µM; 4.7% of 360,000 active; in the data active = activity change below about -50%; inconclusive = mostly about -30% to -49%; note: % is set by controls: 0 for no effect and ±100 for the full control effect
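Secreted IL-1B measured by AlphaLISA bead assay after 16 h compound exposure of THP-1 cells; compounds (final up to 57.5 uM) added 1 h before LPS (250 ng/mL) and ATP (1.25 mM) stimulation; lower signal means less secretion.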
TGFb SMAD3 inh: inhibitors of TGF-b signaling | HepG2 CAGA-GFP TGF-b/SMAD3 reporter, GFP fluorescence, 18 h; TGF-beta stimulated, 500 pg/mL final | Potency, µM (titrated, usually from 46.1 µM), without a hit: at the top dose activity, negative = inhibition, usual class: inhibitors | 1.2% of 410,000 active; note: potency is the fitted concentration of half-maximal effect; % is set by controls: 0 for no effect and ±100 for the full control effect; nearly all actives have a fitted effect of over 65% in size
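TGF-beta reporter screen: HEPG2 CAGA-GFP, 1% FBS, 500 pg/mL TGF-beta final, 18 h; per-cell GFP summed per well; curves fitted and categorized by class.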
TDP1 block: inhibitors of human tyrosyl-DNA phosphodiesterase TDP1 | recombinant TDP1, AlphaScreen DNA substrate cleavage | Potency, µM (series often up to 130 µM), for inactives: at the highest dose activity change, negative = inhibition, hits mostly inhibitors | 0.28% of 350,000 active; note: potency is the fitted concentration of half-maximal effect; % is set by controls: 0 for no effect and ±100 for the full control effect; nearly all actives have a fitted effect of over 40% in size
Target sequence (Q9NUW8 whole entry, looked up): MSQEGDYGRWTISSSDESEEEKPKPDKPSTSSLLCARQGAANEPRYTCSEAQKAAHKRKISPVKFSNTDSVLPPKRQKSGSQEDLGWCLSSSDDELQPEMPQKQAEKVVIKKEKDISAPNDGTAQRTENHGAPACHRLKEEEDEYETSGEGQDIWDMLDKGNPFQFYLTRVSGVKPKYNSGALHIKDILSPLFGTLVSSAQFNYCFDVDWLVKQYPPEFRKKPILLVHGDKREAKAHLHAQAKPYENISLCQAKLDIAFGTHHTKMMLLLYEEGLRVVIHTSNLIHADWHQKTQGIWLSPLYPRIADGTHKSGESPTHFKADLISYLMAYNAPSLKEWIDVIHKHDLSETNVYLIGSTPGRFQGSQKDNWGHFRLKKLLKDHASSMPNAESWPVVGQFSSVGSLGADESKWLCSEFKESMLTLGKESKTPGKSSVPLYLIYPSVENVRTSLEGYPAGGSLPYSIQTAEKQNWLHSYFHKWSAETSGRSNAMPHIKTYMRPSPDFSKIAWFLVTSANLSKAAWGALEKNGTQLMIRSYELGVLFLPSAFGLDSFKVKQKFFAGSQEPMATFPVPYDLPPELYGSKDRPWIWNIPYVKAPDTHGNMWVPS
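Steps: enzyme plus compound, 15 min RT; add biotin/phosphotyrosine-FITC oligonucleotide (15 nM final), react 5 min; add donor/acceptor beads (10 ug/ml final), 10 min; read AlphaScreen. Tdp1 at 1 nM final.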
DT40 TDP1 no CPT: qHTS for Inhibitors of human tyrosyl-DNA phosphodiesterase 1 (TDP1): qHTS in cells in absence of CPT | DT40 Tdp1-/- hTDP1 cells, no CPT, ATP luminescence, 48 h | Potency, µM (highest dose often 46.2 µM), inactives show at the highest dose activity change, negative = growth inhibition, hits mostly inhibitors | 15% of 420,000 active | AID 686978, 2013; note: potency is the fitted concentration of half-maximal effect; % is set by controls: 0 for no effect and ±100 for the full control effect; nearly all actives have a fitted effect of over 55% in size
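No-CPT arm: Tdp1-/-;hTDP1 DT40 cells (400/well) plus compounds, incubated ≥48 hr at 37 °C. Readout CellTiter-Glo luminescence.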
* = called active by the depositor; ? = inconclusive; nt = no result given; [ ] = dose if it differs, or a comment. Unless noted, calls come from the whole dose curve; as a rule, active = well fitted curve in the direction sought with a large enough effect; inconclusive = small, poorly fitted or top-dose-only effect, or another doubt; inactive = no such curve, though single readings can be large; an effect the other way counts as inactive or inconclusive.

SMILES	TDP1 cell CPT	HepG2 viability	IL1B secr inh	TGFb SMAD3 inh	TDP1 block	DT40 TDP1 no CPT
COc1cccc(C(C(=O)NC2CCCCC2)N(C(=O)c2ccco2)c2ccccc2OC)c1 (stereo not given)	?	-22.7%	3.7	-10.9%	nt	11.6µM*
COc1ccc(NC(=O)CN2CCCCC2)c([N+](=O)[O-])c1	13µM*	-1.2%	?	-4.6%	4.2%	12.6µM*
COc1ccc(-c2cc(C(=O)OCC(=O)NC3CC3)c3ccccc3n2)cc1	?	-8.0%	26.2	2.1%	-20.0%	?
O=C([O-])c1cc(-c2ccccc2)cc(-c2ccccc2)[n+]1Cc1ccccc1	nt	nt	nt	nt	-9.1%	nt
O=c1nc2sc3ccccc3n2c(=O)n1-c1cccc(Cl)c1	?	-48.8%	0.3	-21.4%	4.7%	?
CCCCN1CCCC1C(=O)Nc1c(C)cc(C)cc1C (stereo not given)	?	nt	nt	nt	3.7%	?
Cc1ccc(C2C(C(=O)c3sc(-c4ccccc4)nc3C)=C(O)C(=O)N2CCN(C)C)o1 (stereo not given)	-7.6%	-2.3%	12.6	-5.7%	nt	-4.3%
CN(Cc1ccccc1)C(=O)C1(C)CCN1C(=O)Cc1ccc(Cl)cc1Cl (stereo not given)	?	0.8%	6.4	?	nt	?
CCCC(=O)N1CCN(c2ccc(NC(=O)c3ccc(N4CCCC4)c([N+](=O)[O-])c3)cc2Cl)CC1	18.4µM*	24.6%	50.7	12.6%	nt	7.31µM*
CN(C)c1nc(N/N=C/c2c[nH]c3ccccc23)nc(N2CCOCC2)n1	?	-40.8%	?	5.0%	-1.3%	?
CCc1cccc(CC)c1NC(=S)NC(C)c1ccccc1 (stereo not given)	-85.0%	-31.3%	-25.2	-22.3%	2.7%	23.1µM*
Cc1nc(/C=C\C(=O)O)c2cc(C)oc2n1	3.3%	8.3%	-66.3*	-0.1%	1.1%	-7.0%
CC(C)C[C@@]12C(=O)N(c3ccc(Br)cc3)C(=O)N1[C@H](c1ccc(Br)cc1)[C@@H]1C(=O)N(C(C)(C)C)C(=O)[C@@H]12	?	-20.1%	-0.2	-0.9%	nt	?
Cc1[nH][nH]c(=O)c1C	-12.6%	-0.4%	18.8	0.3%	0.7%	-2.4%
Cc1ccc(OCc2nnc(SCc3cc(=O)[nH]c4ccccc34)n2-c2ccccc2)cc1	?	-15.4%	?	?	-6.9%	23.1µM*
Cc1cc(C)n(-c2cccc(C(=O)NCC3Cc4cccc(-c5ccccn5)c4O3)c2)n1 (stereo not given)	?	nt	nt	nt	nt	11.6µM*
COc1cc(/C=C2\SC(=O)N(CC(=O)Nc3ccccc3F)C2=O)cc(Cl)c1O	18.4µM*	-21.3%	31.4	34.1%	nt	13µM*
CC1Sc2ccc(S(=O)(=O)CCC(=O)N3CCc4ccccc43)cc2NC1=O (stereo not given)	-13.9%	0.2%	63.8	-18.4%	0.0%	-3.8%
O=S(=O)(c1ccccc1)N1CCC2(CCN(c3cccc(-c4ccccc4)c3)CC2)CC1	-7.6%	nt	nt	nt	nt	-17.6%
CCOC(=O)C1CCCN(C(=O)c2ccc3nc(-c4ccccc4)c(-c4ccccc4)nc3c2)C1 (stereo not given)	?	-14.4%	-8.9	?	4.5%	20.6µM*
CN1CCc2ccc3c4c2[C@]1(C)Cc1cccc(c1-4)OCO3	nt	nt	nt	nt	15.0%	nt
O=C(NCc1ccc(F)cc1)c1cc(C2CCCN(C(=O)c3ccccn3)C2)on1 (stereo not given)	-21.2%	-6.6%	0.0	-16.9%	nt	-5.7%
CN1CCc2c(sc3nc(SCC(N)=O)n(-c4ccccc4)c(=O)c23)C1	3.2%	-19.0%	-14.0	9.5%	-2.1%	-21.2%
COc1cc(C2OCC3C(c4ccc(OC5OC(CO)C(O)C(O)C5O)c(OC)c4)OCC23)ccc1O (stereo not given)	1.0%	0.3%	-3.3	1.0%	-3.8%	-1.8%
Cc1ccc(S(=O)(=O)CC(=O)N2CCN(c3cccc(C(F)(F)F)c3)CC2)cc1	16.4µM*	-14.8%	-0.9	-8.1%	0.8%	20.6µM*
SMILES	TDP1 cell CPT	HepG2 viability	IL1B secr inh	TGFb SMAD3 inh	TDP1 block	DT40 TDP1 no CPT
CCOC(=O)C(=Cc1ccc(N(C)C)cc1)C(=O)c1ccccc1	16.4µM*	-17.1%	-74.7*	17.5%	nt	?
CCOC(=O)Cn1nnc(-c2ccc(S(C)(=O)=O)cc2)n1	3.6%	-6.3%	-59.9*	0.7%	4.4%	-1.1%
Cc1ccc(S(=O)(=O)N2C[C@@H]3[C@H]4CC[C@H](C4)[C@@H]3[C@@H](C)[C@H]2c2ccn(Cc3ccccc3)c2)cc1	29.1µM*	-8.0%	?	?	1.3%[56.1 µM]	-74.8%
C=CCn1c(SCC(=O)Nc2nnc(C)s2)nnc1C1CC1	-1.2%	1.4%	14.9	21.3%	28.2µM*	-2.3%
CN1CCN(c2ncc3ncc(=O)n(Cc4cccs4)c3n2)CC1	7.8%	nt	nt	nt	nt	?
COC(=O)c1ccc(NC(=O)CSc2n[nH]c(CC(C)C)n2)cc1	11.8%	7.4%	nt	5.2%	nt	5.2%
O=S(=O)(CCN1CCCCC1)CCS(=O)(=O)CCN1CCCCC1	?	15.0%	-71.4*	0.0%	nt	-26.8%
C=CCn1c(SCC(=O)/C(C#N)=C(\C)N)nc2sc(CC)cc2c1=O	20.6µM*	-10.6%	?	?	2.9%	20.6µM*
Cc1cccc(C(=O)NCC(=O)OCC(=O)c2ccc3ccccc3c2)c1	-9.5%	-2.9%	nt	-9.7%	-0.2%	-13.2%
COc1cc(C2C(C(=O)OC(C)C)=C(C)N=C3SCCC(=O)N32)ccc1OCc1ccccc1 (stereo not given)	13µM*	-40.5%	nt	-1.5%	0.0%	29.1µM*
CN1C(=O)C(CCC(=O)O)NC1=S (stereo not given)	5.4%	13.5%	5.5	-3.4%	-6.0%	-24.5%
Cc1ccc2nc(-c3c[nH]c4ccccc34)c(Nc3ccc(F)cc3)n2c1	14.6µM*	-41.8%	nt	-8.0%	7.3%	18.4µM*
COc1ccccc1CNC(=O)c1c(-c2ccccc2)nn(-c2ccccc2)c1C	?	-22.0%	?	-4.1%	0.5%	14.6µM*
Cc1ccc(NS(=O)(=O)c2cccc(C(=O)NCC(c3ccc(F)cc3)N3CCOCC3)c2)cc1 (stereo not given)	29.1µM*	-23.2%	-50.6*	-11.6%	8.6%	16.4µM*
COC(=O)c1sc(=S)sc1C(=O)OC	29.1µM*	-59.8%	-11.7	?	-13.8%	?
Cc1ccc(C)n1-c1ccc(-c2ccn[nH]2)cc1	?	9.4%	-70.5*	-12.0%	7.2%	?
CCCOc1ccc(C2Nc3cccc4cccc(c34)N2)cc1	20.6µM*	-16.2%	33.8	5.3%	nt	6.51µM*
Cc1ccc(C)c(N2CCN(C(=O)c3cnn(C(C)(C)C)c3C3CCN(C(=O)OC(C)(C)C)CC3)CC2)c1	18.4µM*	-8.7%	nt	4.6%	-1.1%	?
